# Laboratory results: PubChem BioAssay (NCI)
# The panel holds about 79,000 compounds, 15% with a hit somewhere; the sample as a whole holds those more often. Values without a mark were called inactive. Calls of active or inactive are those of the source. No stated cut-off is given here; in the data, active means growth inhibition above about 70%; inactive means the rest.
# Columns and labels:
# [1] = NCI Yeast Anticancer Drug Screen. Data for the wt2 strain (AID 169);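 further: 0% = growth of vehicle-treated yeast cultures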; conditions: S. cerevisiae wt2 strain growth inhibition, active compounds read high
# Method in brief: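 This strain belongs to a panel of yeast strains with defined genetic alterations in DNA damage repair or cell cycle control. Compounds are applied, and growth inhibition is measured against vehicle-treated cultures.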
# [2] = NCI Yeast Anticancer Drug Screen. Data for the mlh1 strain (AID 171);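 further: 0% = growth of vehicle-treated control cultures of the same strain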; conditions: S. cerevisiae mlh1 strain growth inhibition, active compounds read high
# Method in brief: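 Growth of the mutant yeast strain after compound exposure, expressed as inhibition relative to vehicle-only controls.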
# [3] = NCI Yeast Anticancer Drug Screen. Data for the sgs1 strain (AID 173);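 further: 0% = growth of vehicle-only control cultures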; conditions: S. cerevisiae sgs1 mutant, active compounds read high
# Method in brief: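 Growth of a yeast strain bearing a defined genetic alteration is measured after compound treatment. Inhibition is expressed relative to vehicle-only controls.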
# [4] = NCI Yeast Anticancer Drug Screen. Data for the mlh1 rad18 strain (AID 175); conditions: S. cerevisiae mlh1 rad18 strain growth inhibition, active compounds read high
# Method in brief: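 Read-out is yeast growth inhibition, calculated against vehicle-only controls. The compound was applied to a strain engineered with DNA damage repair alterations.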
# [5] = NCI Yeast Anticancer Drug Screen. Data for the rad52 strain (AID 147);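 further: 0% = growth of vehicle-treated control cultures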; conditions: S. cerevisiae rad52 mutant growth inhibition, active compounds read high
# Method in brief: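 Compounds are applied to a genetically defined yeast strain lacking normal DNA damage repair, and inhibition of growth is expressed relative to cultures given vehicle only.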
# [6] = NCI Yeast Anticancer Drug Screen. Data for the wt1 strain (AID 149);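 further: 0% = growth of vehicle-treated wt1 cultures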; conditions: S. cerevisiae wt1 strain (SPY 50644) growth inhibition, active compounds read high
# Method in brief: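 Measured: growth of wt1 yeast under compound versus vehicle treatment, reported as inhibition.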
# [7] = NCI Yeast Anticancer Drug Screen. Data for the rad50EPP+ strain (AID 151);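 further: 0% = growth of vehicle-treated control cultures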; conditions: S. cerevisiae rad50 mutant strain, active compounds read high
# Method in brief: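 Compounds were applied to the rad50EPP+ yeast strain, which bears a defined DNA repair alteration, and growth inhibition was determined relative to vehicle-treated cultures.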
# [8] = NCI Yeast Anticancer Drug Screen. Data for the mgt1 strain (AID 153); conditions: S. cerevisiae mgt1 mutant growth inhibition, active compounds read high
# Method in brief: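 Strain: mgt1 yeast, one of a set carrying defined DNA damage repair or cell cycle control alterations. Compound-treated growth compared with vehicle.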
# [9] = NCI Yeast Anticancer Drug Screen. Data for the rad50 strain (AID 155);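 further: 0% = growth of vehicle-only cultures of the same strain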; conditions: S. cerevisiae rad50 strain growth inhibition, active compounds read high
# Method in brief: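 Growth of the mutant yeast was measured after compound exposure and referenced to vehicle-treated cultures.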
# [10] = NCI Yeast Anticancer Drug Screen. Data for the mec2-1 strain (AID 157); conditions: S. cerevisiae mec2-1 strain, active compounds read high
# Method in brief: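 Strain: mec2-1 (DNA repair/cell cycle alteration). Compound exposure, then growth measured; inhibition expressed relative to vehicle.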
# [11] = NCI Yeast Anticancer Drug Screen. Data for the rad14 strain (AID 159);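 further: 0% = growth of vehicle-treated control cultures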; conditions: S. cerevisiae rad14 strain growth inhibition, active compounds read high
# Method in brief: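 Here, inhibition of yeast growth was measured after compound exposure, using a strain with a genetic defect in DNA damage repair and vehicle-treated cultures as the reference.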
# [12] = NCI Yeast Anticancer Drug Screen. Data for the cln2 rad14 strain (AID 165);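 further: 0% = growth equal to vehicle treated cultures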; conditions: S. cerevisiae cln2 rad14 strain, active compounds read high
# Method in brief: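 Compounds are applied to the cln2 rad14 yeast strain, and growth is then compared with that of vehicle-treated cultures to give inhibition.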
# [13] = NCI Yeast Anticancer Drug Screen. Data for the bub3 strain (AID 167); conditions: S. cerevisiae bub3 mutant strain, active compounds read high
# Method in brief: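 Whole-cell yeast assay. The mutant strain was incubated with compounds, and growth inhibition was determined by comparison with vehicle-treated cells.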
# [14] = NCI Yeast Anticancer Drug Screen. Data for the sgs1 mgt1 strain (AID 161);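 further: 0% = growth of cultures given vehicle only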; conditions: S. cerevisiae sgs1 mgt1 strain, active compounds read high
# Method in brief: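 Test agents were incubated with a DNA-repair-mutant yeast strain. Growth was then read and compared against vehicle-treated controls.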
# [15] = NCI Yeast Anticancer Drug Screen. Data for the CLN2oe strain (AID 163);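 further: 0% = growth of vehicle-only control cultures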; conditions: S. cerevisiae CLN2oe strain, active compounds read high
# Method in brief: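 Growth of a genetically modified yeast strain is measured after compound exposure and compared with cultures given vehicle alone.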
# [16] = NCI Yeast Anticancer Drug Screen. Data for the rad18 strain (AID 177); conditions: S. cerevisiae rad18 mutant growth inhibition, active compounds read high
# Method in brief: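 Growth of the mutant yeast strain after compound exposure, normalised to vehicle-only cultures.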
# [17] = at 5.0 µM (retest, dose inferred, filed as 0.5)
# [18] = at 50.0 µM (retest, dose inferred, filed as 5.0)
smiles,measurement,setting,value
O=C(/C=C\c1cccc(C(F)(F)F)c1)c1ccccc1,growth inhibition,[1]; at 33.0 µM,-2%
same,growth inhibition,[1]; at 100.0 µM,-4%
same,growth inhibition,[2]; at 1.2 µM,-2%
same,growth inhibition,[2]; at 3.7 µM,-2%
same,growth inhibition,[2]; at 11.0 µM,-2%
same,growth inhibition,[2]; at 33.0 µM,-3%
same,growth inhibition,[2]; at 100.0 µM,-1%
same,growth inhibition,[3]; at 1.2 µM,-2%
same,growth inhibition,[3]; at 3.7 µM,-3%
same,growth inhibition,[3]; at 11.0 µM,1%
same,growth inhibition,[3]; at 33.0 µM,0%
same,growth inhibition,[3]; at 100.0 µM,3%
same,growth inhibition,[4]; [17],16%
same,growth inhibition,[4]; [18],78% (active)
same,growth inhibition,[4]; at 50.0 µM,25.9%
c1ccc(CCN2CCc3ccccc3C2)cc1,growth inhibition,[5]; at 1.2 µM,-1%
same,growth inhibition,[5]; at 3.7 µM,0%
same,growth inhibition,[5]; at 11.0 µM,10%
same,growth inhibition,[5]; at 33.0 µM,12%
same,growth inhibition,[5]; at 100.0 µM,19%
same,growth inhibition,[6]; at 1.2 µM,-1%
same,growth inhibition,[6]; at 3.7 µM,4%
same,growth inhibition,[6]; at 11.0 µM,4%
same,growth inhibition,[6]; at 33.0 µM,6%
same,growth inhibition,[6]; at 100.0 µM,4%
same,growth inhibition,[7]; at 1.2 µM,-3%
same,growth inhibition,[7]; at 3.7 µM,-3%
same,growth inhibition,[7]; at 11.0 µM,-1%
same,growth inhibition,[7]; at 33.0 µM,-4%
same,growth inhibition,[7]; at 100.0 µM,0%
same,growth inhibition,[8]; at 1.2 µM,-2%
same,growth inhibition,[8]; at 3.7 µM,-3%
same,growth inhibition,[8]; at 11.0 µM,4%
same,growth inhibition,[8]; at 33.0 µM,6%
same,growth inhibition,[8]; at 100.0 µM,16%
same,growth inhibition,[9]; at 1.2 µM,1%
same,growth inhibition,[9]; at 3.7 µM,2%
same,growth inhibition,[9]; [17],-9%
same,growth inhibition,[9]; at 11.0 µM,3%
same,growth inhibition,[9]; at 33.0 µM,8%
same,growth inhibition,[9]; [18],49%
same,growth inhibition,[9]; at 50.0 µM,43.9%
same,growth inhibition,[9]; at 100.0 µM,10%
same,growth inhibition,[10]; at 1.2 µM,-3%
same,growth inhibition,[10]; at 3.7 µM,1%
same,growth inhibition,[10]; [17],-10%
same,growth inhibition,[10]; at 11.0 µM,6%
same,growth inhibition,[10]; at 33.0 µM,8%
same,growth inhibition,[10]; [18],1%
same,growth inhibition,[10]; at 50.0 µM,12.8%
same,growth inhibition,[10]; at 100.0 µM,8%
same,growth inhibition,[11]; at 1.2 µM,2%
same,growth inhibition,[11]; at 3.7 µM,10%
same,growth inhibition,[11]; at 11.0 µM,24%
same,growth inhibition,[11]; at 33.0 µM,33%
same,growth inhibition,[11]; at 100.0 µM,29%
same,growth inhibition,[12]; [17],-6%
same,growth inhibition,[12]; [18],21%
same,growth inhibition,[12]; at 50.0 µM,33.7%
same,growth inhibition,[13]; at 1.2 µM,-1%
same,growth inhibition,[13]; at 3.7 µM,-1%
same,growth inhibition,[13]; [17],24%
same,growth inhibition,[13]; at 11.0 µM,7%
same,growth inhibition,[13]; at 33.0 µM,21%
same,growth inhibition,[13]; [18],74% (active)
same,growth inhibition,[13]; at 50.0 µM,56.8%
same,growth inhibition,[13]; at 100.0 µM,40%
same,growth inhibition,[1]; at 1.2 µM,-1%
same,growth inhibition,[1]; at 3.7 µM,1%
same,growth inhibition,[1]; at 11.0 µM,4%
same,growth inhibition,[1]; at 33.0 µM,8%
same,growth inhibition,[1]; at 100.0 µM,8%
same,growth inhibition,[2]; at 1.2 µM,-2%
same,growth inhibition,[2]; at 3.7 µM,1%
same,growth inhibition,[2]; at 11.0 µM,4%
same,growth inhibition,[2]; at 33.0 µM,11%
same,growth inhibition,[2]; at 100.0 µM,11%
same,growth inhibition,[3]; at 1.2 µM,-1%
same,growth inhibition,[3]; at 3.7 µM,0%
same,growth inhibition,[3]; at 11.0 µM,6%
same,growth inhibition,[3]; at 33.0 µM,18%
same,growth inhibition,[3]; at 100.0 µM,17%
same,growth inhibition,[4]; [17],11%
same,growth inhibition,[4]; [18],71% (active)
same,growth inhibition,[4]; at 50.0 µM,21.9%
O=C1NC(=O)c2ccc([N+](=O)[O-])c3cccc1c23,growth inhibition,[5]; at 1.2 µM,11%
same,growth inhibition,[5]; at 3.7 µM,27%
same,growth inhibition,[5]; at 11.0 µM,36%
same,growth inhibition,[5]; at 33.0 µM,56%
same,growth inhibition,[5]; at 100.0 µM,73% (active)
same,growth inhibition,[6]; at 1.2 µM,-12%
same,growth inhibition,[6]; at 3.7 µM,32%
same,growth inhibition,[6]; at 11.0 µM,25%
same,growth inhibition,[6]; at 33.0 µM,24%
same,growth inhibition,[6]; at 100.0 µM,36%
same,growth inhibition,[7]; at 1.2 µM,45%
same,growth inhibition,[7]; at 3.7 µM,51%
same,growth inhibition,[7]; at 11.0 µM,65%
same,growth inhibition,[7]; at 33.0 µM,78% (active)
same,growth inhibition,[7]; at 100.0 µM,81% (active)
same,growth inhibition,[8]; at 1.2 µM,11%
same,growth inhibition,[8]; at 3.7 µM,18%
same,growth inhibition,[8]; at 11.0 µM,20%
same,growth inhibition,[8]; at 33.0 µM,30%
same,growth inhibition,[8]; at 100.0 µM,49%
same,growth inhibition,[9]; at 1.2 µM,7%
same,growth inhibition,[9]; at 3.7 µM,13%
same,growth inhibition,[9]; [17],-15%
same,growth inhibition,[9]; at 11.0 µM,20%
same,growth inhibition,[9]; at 33.0 µM,47%
same,growth inhibition,[9]; [18],55%
same,growth inhibition,[9]; at 50.0 µM,64.5%
same,growth inhibition,[9]; at 100.0 µM,65%
same,growth inhibition,[10]; at 1.2 µM,11%
same,growth inhibition,[10]; at 3.7 µM,20%
same,growth inhibition,[10]; [17],-36%
same,growth inhibition,[10]; at 11.0 µM,20%
same,growth inhibition,[10]; at 33.0 µM,35%
same,growth inhibition,[10]; [18],23%
same,growth inhibition,[10]; at 50.0 µM,33.5%
same,growth inhibition,[10]; at 100.0 µM,72% (active)
same,growth inhibition,[14]; [17],-8%
same,growth inhibition,[14]; [18],23%
same,growth inhibition,[14]; at 50.0 µM,68.8%
same,growth inhibition,[15]; at 1.2 µM,-2%
same,growth inhibition,[15]; at 3.7 µM,-1%
same,growth inhibition,[15]; at 11.0 µM,3%
same,growth inhibition,[15]; at 33.0 µM,17%
same,growth inhibition,[15]; at 100.0 µM,68%
same,growth inhibition,[12]; [17],24%
same,growth inhibition,[12]; [18],68%
same,growth inhibition,[12]; at 50.0 µM,72.2% (active)
same,growth inhibition,[13]; at 1.2 µM,28%
same,growth inhibition,[13]; at 3.7 µM,43%
same,growth inhibition,[13]; [17],2%
same,growth inhibition,[13]; at 11.0 µM,39%
same,growth inhibition,[13]; at 33.0 µM,55%
same,growth inhibition,[13]; [18],79% (active)
same,growth inhibition,[13]; at 50.0 µM,51.9%
same,growth inhibition,[13]; at 100.0 µM,67%
same,growth inhibition,[1]; at 1.2 µM,21%
same,growth inhibition,[1]; at 3.7 µM,12%
same,growth inhibition,[1]; at 11.0 µM,29%
same,growth inhibition,[1]; at 33.0 µM,43%
same,growth inhibition,[1]; at 100.0 µM,62%
same,growth inhibition,[2]; at 1.2 µM,32%
same,growth inhibition,[2]; at 3.7 µM,28%
same,growth inhibition,[2]; at 11.0 µM,41%
same,growth inhibition,[2]; at 33.0 µM,65%
same,growth inhibition,[2]; at 100.0 µM,75% (active)
same,growth inhibition,[3]; at 1.2 µM,41%
same,growth inhibition,[3]; at 3.7 µM,51%
same,growth inhibition,[3]; at 11.0 µM,66%
same,growth inhibition,[3]; at 33.0 µM,78% (active)
same,growth inhibition,[3]; at 100.0 µM,74% (active)
same,growth inhibition,[4]; [17],51%
same,growth inhibition,[4]; [18],87% (active)
same,growth inhibition,[4]; at 50.0 µM,37.5%
same,growth inhibition,[16]; at 1.2 µM,48%
same,growth inhibition,[16]; at 3.7 µM,72% (active)
same,growth inhibition,[16]; at 11.0 µM,86% (active)
same,growth inhibition,[16]; at 33.0 µM,93% (active)
same,growth inhibition,[16]; at 100.0 µM,92% (active)
